Source: PubChem
Shown are actives, neighbours in structure and some others; about 4.1% of the full set was active somewhere.
DAX1 inh-1 = inhibitors of human orphan nuclear receptor DAX1 (NR0B1) | P51843 | HEK293 Gal4-DAX1 luciferase reporter, luminescence | inhibition, % at 6.75 µM | 340,000 compounds, 0.99% hits | AID 504766;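 active = inhibition above the mean over all tested compounds plus 3 SD, cut at about 4.2% in these data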;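 note: inhibition shows as a rise in luminescence from relieved DAX1 repression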
Target sequence (P51843 207-470 limits assumed): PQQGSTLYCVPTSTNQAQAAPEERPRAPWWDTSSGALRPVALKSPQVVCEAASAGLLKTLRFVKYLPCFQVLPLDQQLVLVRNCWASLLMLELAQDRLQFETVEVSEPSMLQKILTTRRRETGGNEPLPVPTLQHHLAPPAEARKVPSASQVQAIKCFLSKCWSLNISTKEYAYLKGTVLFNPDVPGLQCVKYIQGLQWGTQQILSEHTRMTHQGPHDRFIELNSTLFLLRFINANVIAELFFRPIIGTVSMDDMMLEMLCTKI
hgDAF-12 ag = activates the H. glycines DAF-12 receptor ligand-binding domain; HEK293 GAL4-hgDAF12 UAS-luciferase reporter, agonist luminescence; normalized to butyrate control; activation, % at 6.8 µM; 370,000 compounds, 1.8% hits;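 active = activation above a cutoff set at the mean of all screened compounds plus 3 SD, cut at about 10% in these data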
ssDAF12 agonist = S. stercoralis DAF-12 activation, primary screen. HEK293 ssDAF-12/GRIP1 lit1-tk-luc reporter, luminescence; % of 3 µM dafachronic acid response. activation, % at 6.8 µM. 370,000 compounds, 1% hits;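 active = activation above the mean over all tested compounds plus 3 SD, cut at about 0.9% in these data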
DAX1 inh-2 = blocks DAX1 repression of SF-1 activated StAR promoter; HEK293T StAR-luciferase reporter, SF-1/DAX-1 repression relief; inhibition, % at 6.8 µM; 370,000 compounds, 1.1% hits; AID 652010;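 active = inhibition above the mean over all tested compounds plus 3 SD, cut at about 3.6% in these data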;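 note: higher inhibition means more luminescence from relief of DAX-1 repression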
hcDAF12 agonist = activates DAF-12 receptor from parasite H. contortus; HEK293 hcDAF-12 lit1-tk-luc reporter, luminescence; 0% DMSO, 100% Δ7-dafachronic acid; activation, % at 6.8 µM; 370,000 compounds, 1.4% hits;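 active = activation above the mean of all tested compounds plus 3 SD, cut at about 5.5% in these data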
Large screens that a line does not name were inactive.

c1ccc(OCc2nnc(SCc3nc4ccccc4[nH]3)n2-c2ccccc2)cc1	none (no result: DAX1 inh-1)
OCC(CCc1c[nH]c2ccccc12)c1c[nH]c2ccccc12 (stereo not given)	none (no result: DAX1 inh-1)
COc1ccc(CNc2oc(-c3cccc4ccccc34)nc2P(=O)(OC)OC)cc1	none
O=C(O)CCCC(=O)Nc1ccc(Oc2ncnc3cc(Cl)ccc23)nc1	DAX1 inh-1 5.9
O=C(NCCc1c[nH]c2ccccc12)OCc1cn(Cc2cc(F)cc(F)c2)nn1	none (no result: DAX1 inh-1)
Cc1cc(N2CCN(CC(C)(C)O)C[C@H]2C)ccc1N1CCN(CC(C)(C)O)[C@@H](C)C1	none (no result: DAX1 inh-1)
Cc1cccc(C(=O)Nc2nc3ccc(S(C)(=O)=O)cc3s2)c1	none
COc1ccc(/C=N/NC(=O)c2nnn(-c3nonc3N)c2C)cc1OC	none
O=C(O)C(Cc1c[nH]c2ccccc12)NS(=O)(=O)c1ccc2ccccc2c1 (stereo not given)	none
Cc1cccc(-c2nc3ccccc3c(=O)[nH]2)c1	none
COc1ccc(C)cc1Nc1nc(-c2c[nH]c3ccccc23)cs1	hcDAF12 agonist 5.8
CCC(=O)Nc1nc2ccc3sc(C)nc3c2s1	none
O=C(NC(=S)Nc1ccc(Cl)cn1)c1cccs1	DAX1 inh-1 5.5, ssDAF12 agonist 1.1
CCOC(=O)C1CCCN(C(=O)/C=C/c2ccc(Cl)cc2)C1 (stereo not given)	none
Cn1cccc1C(=O)NC1CCCCCC1	DAX1 inh-2 4.4
CCOC(=O)[C@]12CCCCC/C=C\1N(CCc1ccc(Cl)cc1)C(=O)[C@H]2CC(=O)N1CCC(c2ccccc2)CC1	none (no result: DAX1 inh-1)
Cc1cc(C(=O)Nc2ccc(S(=O)(=O)N3CCCC3)cc2)no1	none
Cc1ccc(Cn2c(/C=C/c3ccco3)nc3ccccc32)cc1	hcDAF12 agonist 6.3
O=c1c(-c2ccc(Cl)cc2)c[nH]n1-c1ccccc1	none
Clc1cccc(-c2nc3ccc(Br)cn3c2Cc2ccsc2)c1	none (no result: DAX1 inh-1)
OCCC1CN(Cc2cc(F)ccc2-n2cccn2)CCN1C1CCCC1 (stereo not given)	ssDAF12 agonist 1.7
Cc1ccccc1CN1CCCCC(NC(=O)c2ccc3ccccc3c2)C1=O (stereo not given)	none (no result: DAX1 inh-1)
O=C1CC(/C=C/c2ccccc2)=Nc2ccccc2N1	none
CCC(C)CNC(=O)c1cn(C(C)c2ccccc2)nn1 (stereo not given)	none (no result: DAX1 inh-1)
Cc1cccc2c1CCC1CN(Cc3ccccc3)S(=O)(=O)N21 (stereo not given)	none (no result: DAX1 inh-1, DAX1 inh-2)
CC1=NN(c2ccccc2C)C(=O)C1	ssDAF12 agonist 1.9
CCn1cc(C(=O)NCCCN2CCC(C)CC2)c(=O)c2cc(S(=O)(=O)N3CCOCC3)ccc21	DAX1 inh-2 3.7
O=C(Cc1c(F)cccc1Cl)Nc1cc(S(=O)(=O)N2CCCCC2)ccc1N1CCOCC1	DAX1 inh-1 5.8
COC(=O)C1=C(C)N(Cc2ccc(C(F)(F)F)cc2)C(=NCc2ccc(OC)cc2)NC1c1ccccc1 (stereo not given)	none (no result: DAX1 inh-1)
CC(/C=C/c1ccco1)=N\NC(=O)c1cccc(Cl)c1	none
COc1ncccc1-c1nnn(-c2ccccc2)n1	hgDAF-12 ag 11, ssDAF12 agonist 1.3, hcDAF12 agonist 5.7
O=C(Nc1cccc2ccccc12)c1ccc2sc([C@@H]3O[C@H](CO)[C@@H](O)[C@H]3O)nc2c1	none (no result: DAX1 inh-1)
Cc1cccc(NC(=O)CCc2c(C)nn(-c3ccc(N4CCOCC4)nn3)c2C)c1	none
Cn1c(/C(C#N)=C(\O)c2cccc(F)c2)nc2ccccc21	ssDAF12 agonist 1.4
CN1[C@H](Cc2ccccc2)COc2cc(N3CCCC3)ccc2S1(=O)=O	none (no result: DAX1 inh-1)
COc1ccc2oc(C(=O)N3CCCc4ccccc43)c(C)c2c1	DAX1 inh-2 4.3
Cc1cc(C(=O)Nc2ccc(Cl)c(Cl)c2)n(-c2ccccc2)n1	none (no result: DAX1 inh-1)
O=C1OCCN1C(=O)[C@H]1[C@H](c2ccc(Cl)cc2)C(c2ccc(F)cc2)=NN1c1ccccc1	DAX1 inh-2 3.8
O=c1c(-c2nc3ccccc3s2)cccn1Cc1ccccc1	hgDAF-12 ag 12
O=C(CN1CCOCC1)Nc1ccc([N+](=O)[O-])cc1Br	ssDAF12 agonist 1.3
COC(=O)[C@]12C[C@H](CC(=O)NCCc3ccccc3OC)C(=O)N(Cc3ccc4c(c3)OCO4)C1=C[C@H](COCc1ccccc1)O[C@@H]2C	none (no result: DAX1 inh-1)
Cc1cc(Nc2cnc3ccccc3n2)n(-c2ccccc2)n1	ssDAF12 agonist 1.9
O=C(O)CC(NC(=O)C12CC3CC(CC(C3)C1)C2)c1cccc([N+](=O)[O-])c1 (stereo not given)	none
NC(N)=N/N=C/c1ccc(OCc2ccc(Cl)cc2)cc1	hgDAF-12 ag 13
O=C1Nc2ccc(Br)cc2/C1=C/C1CC=CCC1 (stereo not given)	ssDAF12 agonist 1.0
CS(=O)(=O)NN1C(=O)c2ccccc2NC1c1c[nH]c2ccccc12 (stereo not given)	hcDAF12 agonist 6.2
N#CCC(=O)N/N=C\c1ccccc1OC/C=C/c1ccccc1	DAX1 inh-2 4.3
Nc1ccc(O)c([N+](=O)[O-])c1	none
CN(CC(=O)Nc1cccc(F)c1)C(=O)c1cccc(S(=O)(=O)N2CCN(Cc3ccccc3)CC2)c1	ssDAF12 agonist 11.3
O=C(CCc1ccccc1)N[C@H]1[C@H](OCc2ccccc2)CCC[C@@]12C(=O)N(Cc1ccccc1)c1ccc(-c3cnccn3)cc12	none (no result: DAX1 inh-1)
O=C(CN1CCOc2ccccc21)NCc1ccccc1	hcDAF12 agonist 5.8
CC(=O)Nc1ccc(N2CCCCC2)cc1	none
CCc1cccc(C)c1NC(=O)CSc1n[nH]c(N)n1	DAX1 inh-2 4.2
CC(=O)N1CCN(C(=O)c2cc3c(s2)CCC(C)C3)CC1 (stereo not given)	ssDAF12 agonist 1.0, DAX1 inh-2 3.9
CC(C)(C)c1ccc(C(=O)Nc2cccc(S(=O)(=O)NC3=NCCC3)c2)cc1	DAX1 inh-2 4.0
c1ccc(SCc2nc(-c3ccncc3)no2)cc1	hcDAF12 agonist 5.6
O=C(OCCN1CCN(C2CN(Cc3cn(Cc4cccc(F)c4)nn3)S(=O)(=O)C2)CC1)c1cc2ccccc2o1 (stereo not given)	none (no result: DAX1 inh-1)
O=C(N/N=C/C(Br)=C\c1ccccc1)c1cccs1	none (no result: DAX1 inh-1)
Clc1ccc(-c2nnc(SCc3cccc4ccccc34)n2-c2ccc(Cl)cc2)cc1	none (no result: DAX1 inh-1)
Cc1ccsc1/C=N\NC(=O)c1ccc2c(c1)OCO2	DAX1 inh-2 4.0
NC(=O)CN(c1ccc([N+](=O)[O-])cc1)S(=O)(=O)c1ccccc1	DAX1 inh-1 4.4
C(=NN1CCCCCC1)c1ccc2c(c1)OCO2	DAX1 inh-1 4.3
O=[N+]([O-])c1cccnc1NCCc1c[nH]c2ccccc12	hgDAF-12 ag 12.3, ssDAF12 agonist 1.0
CC(C)=NNc1ncnc2nc[nH]c12	DAX1 inh-1 6.3
C#CCSc1nnc(-c2ccc(C)cc2)o1	hgDAF-12 ag 11
Nc1nc(-c2ccccc2)c(N=Nc2ccc(Cl)cc2)s1	ssDAF12 agonist 1.2
CCNC(=O)N(C)[C@H]1C[C@H]2c3[nH]c4c(-c5ccccc5)cccc4c3CCN2C(=O)[C@H]1[C@H](C)O	none (no result: DAX1 inh-1)
Cc1ccc(C)c(NC(=O)c2cc(-c3cccnc3)nc3ccccc23)c1	DAX1 inh-1 6.3
O=C(COC(=O)c1cc2c(s1)CCC2)Nc1ccc(F)cc1	DAX1 inh-1 4.5
CCN(CC)CCNC(=O)c1cc2c(-c3ccc(Cl)cc3)nn(C)c2s1	hcDAF12 agonist 9.7
Cc1cc(C(=O)N/N=C/c2ccc([N+](=O)[O-])cc2)c(C)o1	hgDAF-12 ag 11
O=P(C1=C(N2CCOCC2)/C(=C\c2ccccc2)CC1)(N1CCOCC1)N1CCOCC1	hcDAF12 agonist 6.5
CC1(C)CC(=O)C=C(Nc2ccccc2NC(=O)c2cc(Cl)ccc2F)C1	none (no result: DAX1 inh-1)
